The source made the active and inactive calls. Unless noted, how the calls were made is not given here.
Key:
[1] = liver-stage malaria parasite load reduction – cell-based, known kinase inhibitor set, luminescence, hepatoma host viability (AID 624392); conditions: Plasmodium liver stage in hepatoma cells, luciferase luminescence, concentration not given here; liver cell % of control: measured here: host liver cell viability; parasite % of control: stronger effect = lower value;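 further: infected cells incubated roughly two days before readout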
[2] = altered dexamethasone sensitivity, NF-kB reporter, cell-based, luciferase, IL-1B stimulus (AID 624486); conditions: IL-1B + dexamethasone, luminescence; percent of negative control (+Dex): actives lie on both sides, concentration not given here; z-score: measured here: IL-1B alone, no Dex;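 on percent of negative control (+Dex): 100% = mean signal of vehicle control wells on the plate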
[3] = C. elegans survival during P. aeruginosa infection – whole organism (AID 651566);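 further: tested at 14 µM; sign flipped so higher z means a lower ratio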; conditions: C. elegans killed by P. aeruginosa, survival ratio
[4] = pro-inflammatory signaling induction in mouse macrophages – cell-based, murine, luminescence (AID 652131); conditions: murine macrophage pro-inflammatory reporter, stronger effect = higher value
[5] = target: Cellular tumor antigen p53 (Homo sapiens) (UniProt P04637); experiment: GFP-p53 level modulators in HPV16+ cells – imaging, known kinase inhibitor set, EGFP/DsRed ratio (AID 1053116); conditions: GFP-p53 stability, stronger effect = higher value; EGFP object count: measured here: GFP-p53 positive objects count;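 further: cells exposed to compounds for 24 h at 37 °C before reading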
Cellular tumor antigen p53 (Homo sapiens), sequence (P04637 whole entry, looked up): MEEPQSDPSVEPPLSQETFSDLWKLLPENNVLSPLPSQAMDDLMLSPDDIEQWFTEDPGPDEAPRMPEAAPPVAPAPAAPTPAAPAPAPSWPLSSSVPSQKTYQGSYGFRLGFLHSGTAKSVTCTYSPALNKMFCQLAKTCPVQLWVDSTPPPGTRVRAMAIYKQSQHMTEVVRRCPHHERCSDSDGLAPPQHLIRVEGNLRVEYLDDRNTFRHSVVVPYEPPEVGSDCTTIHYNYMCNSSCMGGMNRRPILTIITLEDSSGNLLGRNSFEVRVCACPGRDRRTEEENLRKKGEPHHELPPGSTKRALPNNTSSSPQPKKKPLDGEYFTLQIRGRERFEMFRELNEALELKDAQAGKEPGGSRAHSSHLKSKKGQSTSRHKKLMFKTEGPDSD

[6] = inducers of IRF3 signaling, differentiated THP-1 – cell-based, PMA-stimulated THP-1, luminescence (AID 1053176); conditions: PMA-differentiated THP-1, IRF3 reporter luminescence; stronger effect = higher value
[7] = MELAS cybrid and Rieske KO viability enhancers – cell-based, MELAS cybrids, Rieske KO mouse fibroblasts, CellTiter-Glo, primary screen (AID 1508586;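 active means mean z-score across replicates of 1.96 or higher in either the MELAS or the Rieske mutant cell line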;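 further: z relative to plate mean and SD of compound and empty wells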); conditions: low glucose
[8] = MELAS cybrid survival, CellTiter-Glo 48 h, stronger effect = higher value
[9] = Rieske KO mouse fibroblast survival, CellTiter-Glo 72 h

Row | Compound | liver cell % of control [1] | parasite % of control [1] | percent of negative control (+Dex) [2] | z-score [2] | z-score [3] | z-score [4] | EGFP object count [5] | EGFP/DsRed ratio [5] | fraction signal [6] | z-score [7, 8] | z-score [7, 9]
1 | COc1cc(Nc2ncc3c(C)nc(-c4cccc(Oc5ccccc5)c4)n3n2)cc(OC)c1OC | 92.5% | 147% (inactive) | 77% (inactive) | -1.34 | 0.075 (inactive) | -0.606 (inactive) | 8.5 | 0.0854 (inactive) | 0 (inactive) | 0.38 (inactive) | 0.0156
2 | CCOc1ccc2c(-c3ccnc(Nc4cc(OC)cc(C(F)(F)F)c4)n3)cnn2n1 | 65.9% | 254% (inactive) | 86.5% (inactive) | 1.62 | -0.445 (inactive) | 0.258 (inactive) | 6 | 0.102 (inactive) | -0.001 (inactive) | 0.655 (inactive) | -0.17
3 | O=S1CCN(Cc2ccc(-c3ccc4ncnc(Nc5ccc(OCc6ccccc6)c(Cl)c5)c4c3)o2)CC1 | 98.4% | 108% (inactive) | 77% (inactive) | -0.87 | 0.67 (inactive) | 1.11 (inactive) | 5 | 0.0559 (inactive) | -0.0035 (inactive) | 1.05 (inactive) | -0.081
4 | NC(=O)c1sc(-n2cnc3ccc(C(F)(F)F)cc32)cc1OCc1ccccc1Br | 104% | 160% (inactive) | 98.5% (inactive) | 0.57 | -0.455 (inactive) | -0.965 (inactive) | 4 | 0.119 (inactive) | 0.007 (inactive) | -0.166 (inactive) | -0.246
5 | CC(=O)NCc1cccc(C#Cc2cncnc2Nc2ccc(OCc3cccc(F)c3)c(Cl)c2)c1 | 86.2% | 90.8% (inactive) | 77% (inactive) | -1.32 | 0.19 (inactive) | -0.99 (inactive) | 5.5 | 0.157 (inactive) | 0.004 (inactive) | 0.0992 (inactive) | -0.0459
6 | CN1CCC(C(=O)NC2NNC3NNC(c4ccccc4)CC32)CC1 (stereo not drawn) | 89.8% | 66% (inactive) | 90.5% (inactive) | -0.385 | -0.44 (inactive) | 3.5 (inactive) | 24 | 0.259 (inactive) | -0.0035 (inactive) | -0.114 (inactive) | -0.215
7 | CN1CCN(C(=O)c2ccc(NC(=O)Nc3ccc(N(C)c4ccnc(Nc5ccc(CS(C)(=O)=O)cc5)n4)cc3)cc2)CC1 | 86.4% | 77.1% (inactive) | 85.5% (inactive) | -0.585 | 0.175 (inactive) | 4.5 (inactive) | 2 | 0.13 (inactive) | -0.0115 (inactive) | 0.142 (inactive) | 0.134
8 | Cc1cc(O)cc(C)c1/C=C/c1cncc(-c2nn[nH]n2)c1 | 110% | 109% (inactive) | 106% (inactive) | -0.05 | 0.305 (inactive) | 3.53 (inactive) | 4.5 | 0.0667 (inactive) | -0.004 (inactive) | -0.295 (inactive) | -0.403
9 | COc1ccc2c(-c3ccnc(Nc4cccc(OC(F)(F)F)c4)n3)cnn2n1 | 77.9% | 166% (inactive) | 91% (inactive) | -0.08 | -0.6 (inactive) | -0.916 (inactive) | 5.5 | 0.0552 (inactive) | -0.005 (inactive) | 0.611 (inactive) | -0.245
10 | COc1cc(/C=N/Nc2ncnc3c2cnn3C(C)C)ccc1O | 128% | 63.2% (inactive) | 92.5% (inactive) | 0.145 | -0.5 (inactive) | -0.511 (inactive) | 6.5 | 0.127 (inactive) | -0.006 (inactive) | -1.18 (inactive) | 1.02
11 | O=C1Nc2ccccc2/C1=C1\CCc2cc(O)ccc21 | 77.7% | 108% (inactive) | 114% (inactive) | 1.81 | -1.72 (inactive) | 3.73 (inactive) | 8.5 | 0.108 (inactive) | -0.013 (inactive) | -0.0823 (inactive) | -0.0427
12 | COc1cc2ncnc(Nc3ccc4c(cnn4Cc4ccccc4)c3)c2cc1OC | 114% | 129% (inactive) | 71.5% (inactive) | -2.37 | -0.95 (inactive) | 3.16 (inactive) | 4 | 0.17 (inactive) | 0.032 (inactive) | 0.162 (inactive) | -0.293
13 | CN(C)c1ccc2[nH]c(O)c(C=Nc3ccc(S(N)(=O)=O)cc3)c2c1 | 88.2% | 103% (inactive) | 93% (inactive) | 0.245 | 0.065 (inactive) | 0.675 (inactive) | 6.5 | 0.209 (inactive) | -0.008 (inactive) | 1.57 (inactive) | -0.102
14 | CCOc1ccc2c(-c3ccnc(Nc4cccc(C(F)(F)F)c4)n3)cnn2n1 | 69.9% | 174% (inactive) | 78% (inactive) | 0 | 0.335 (inactive) | -0.613 (inactive) | 10 | 0.229 (inactive) | 0.0035 (inactive) | -0.0749 (inactive) | -0.0737
15 | COc1ccc2cc(-c3c(-c4ccncc4)nc(-c4ccc(S(C)=O)cc4C)n3C)ccc2c1 (stereo not drawn) | 94.7% | 66.8% (inactive) | 94% (inactive) | 0.56 | 0.7 (inactive) | 0.465 (inactive) | 2.5 | 0.206 (inactive) | -0.007 (inactive) | 0.0666 (inactive) | -0.0858
16 | O=C1Nc2ccc(C(=O)c3ccco3)cc2/C1=C/c1cc(Cl)c(O)c(Cl)c1 | 143% | 74.2% (inactive) | 91% (inactive) | 0.035 | 0.21 (inactive) | -0.774 (inactive) | 4.5 | 0.0627 (inactive) | -0.005 (inactive) | -1.39 (inactive) | -0.429
17 | COc1cc(/C=N/Nc2ncnc3c2cnn3Cc2ccccc2)ccc1O | 94.9% | 99.3% (inactive) | 85% (inactive) | -0.18 | -0.52 (inactive) | 1.23 (inactive) | 100 | 1.43 (active) | 0.0995 (inactive) | 1.43 (inactive) | 0.207
18 | Cc1ccc(C(=O)NC2CCC2)cc1-c1ccc(C(=O)NCC2CC2)cc1 | 104% | 116% (inactive) | 98.5% (inactive) | 1.36 | 0.425 (inactive) | -0.285 (inactive) | 2 | 0.0763 (inactive) | -0.002 (inactive) | -0.173 (inactive) | -0.404

Source: PubChem BioAssay
